About 83,000 compounds went through this panel and 20% of them were active in at least one assay; those are over-represented in the sample as a whole.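 Method: cells in 96-well plates; compound added at one concentration; 48 h incubation; percent growth measured; values under 10 scored active.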 Values without a mark were called inactive. Active and inactive are the calls of the source.

Among the test systems are HCT-15 colon; HT29 colon; SNB-75 CNS; SNB-19 CNS; U251 CNS; PC-3 prostate; SK-MEL-5 melanoma; UACC-62 melanoma; LOX IMVI melanoma; SK-MEL-28 melanoma; EKVX NSCLC; SN12C renal; UO-31 renal; TK-10 renal; ACHN renal; CAKI-1 renal; A498 renal; CCRF-CEM leukemia; MOLT-4 leukemia.
Assay in all cases: NCI-60 one-dose screen, 48 h (100 = growth as untreated, 0 = no growth, -100 = all killed)
What all share (details): 10 µM unless noted

Consider `O=C(Cn1ccc2ccccc21)Nc1ccc(-c2nc3ccccc3s2)cc1`, for which the growth was 110% in the assay on HCT-15 colon; 115% in the assay on HT29 colon; 93.8% with SNB-75 CNS; 98.6% in the assay on SNB-19 CNS; 97.6% in the assay on U251 CNS; 98% with PC-3 prostate. Moreover, the growth in the assay on SK-MEL-5 melanoma was 98.6%; in the assay on UACC-62 melanoma it was 95%; with LOX IMVI melanoma, 91.3%; with SK-MEL-28 melanoma, 114%; with EKVX NSCLC, 107%; in the assay on SN12C renal, 101%. Further, the growth is 92.4% in the assay with UO-31 renal; 104% in the assay on TK-10 renal; 111% in the assay on ACHN renal; 100% with CAKI-1 renal; 99.1% in the assay with A498 renal; 97% with CCRF-CEM leukemia. Moreover, the growth with MOLT-4 leukemia was 94.5%.

Regarding `COc1c(OCCCN2CCOCC2)ccc2c3n(c(=NC(=O)c4cnc(N)nc4)nc12)CCN3`, the growth was 14.9% with HCT-15 colon; 3.56% (active) in the assay with HT29 colon; -19.2% (active) in the assay on SNB-75 CNS; 10.8% with SNB-19 CNS; 10.1% in the assay with U251 CNS; 12% with PC-3 prostate. Moreover, the growth with SK-MEL-5 melanoma is -48.7% (active); in the assay with UACC-62 melanoma, -48.9% (active); with LOX IMVI melanoma, -41.9% (active); in the assay with SK-MEL-28 melanoma it was -7.18% (active); in the assay on EKVX NSCLC it was 13.2%; in the assay on SN12C renal it was 16.3%. The growth is -13.8% (active) in the assay with UO-31 renal; -21% (active) in the assay with TK-10 renal; 8.09% (active) in the assay on ACHN renal; 0.422% (active) in the assay on CAKI-1 renal; -60.7% (active) in the assay on A498 renal; 17.7% in the assay with CCRF-CEM leukemia. For the same molecule, in the assay with MOLT-4 leukemia, the growth was 6.38% (active).

For `COc1cc(CCc2cc(NC(=O)c3ccc(N4C[C@@H](C)N[C@@H](C)C4)cc3)n[nH]2)cc(OC)c1`, the growth is 53.5% in the assay with HCT-15 colon; 4.25% (active) in the assay with HT29 colon; 6.83% (active) in the assay on SNB-75 CNS; 83.4% in the assay with SNB-19 CNS; 45.2% in the assay with U251 CNS; 47.2% in the assay on PC-3 prostate. The growth in the assay on SK-MEL-5 melanoma is 17.3%; in the assay with UACC-62 melanoma it was 45.4%; in the assay with LOX IMVI melanoma, -30.9% (active); with SK-MEL-28 melanoma, 35.7%; in the assay with EKVX NSCLC, 84.7%; in the assay with SN12C renal, 31.1%. In addition, the growth was 9.25% (active) with UO-31 renal; 57.6% with TK-10 renal; 39.5% with ACHN renal; 20.4% in the assay with CAKI-1 renal; -1.03% (active) in the assay on A498 renal; 29.6% with CCRF-CEM leukemia. Further, the growth with MOLT-4 leukemia is 10.6%.

Turning to `C[C@@H]1COC(Nc2ccc3ncnc(Nc4ccc(OCc5nccs5)c(Cl)c4)c3c2)=N1`, the growth in the assay with HCT-15 colon was 29.2%; with HT29 colon it was 14.8%; in the assay on SNB-75 CNS, 27.9%; with SNB-19 CNS it was 67.8%; in the assay with U251 CNS, 42.3%; in the assay on PC-3 prostate it was 8.43% (active). Also, the growth in the assay on SK-MEL-5 melanoma was -39% (active); in the assay on UACC-62 melanoma, 23.5%; in the assay with LOX IMVI melanoma it was 17.8%; in the assay on SK-MEL-28 melanoma, 29.8%; with EKVX NSCLC, 32.2%; with SN12C renal, 53.8%. Further, the growth in the assay on UO-31 renal is 18.7%; in the assay on TK-10 renal, 20.4%; in the assay on ACHN renal, 23.3%; with CAKI-1 renal, 36.4%; with A498 renal, 22.5%; in the assay on CCRF-CEM leukemia it was 24.7%. Further, the growth in the assay on MOLT-4 leukemia was 18.4%.

Regarding `C[C@@H]1COCCN1c1cc(C2([S@](C)(=N)=O)CC2)nc(-c2ccnc3[nH]ccc23)n1`, the growth with HCT-15 colon was 31.7%; with HT29 colon it was 13.4%; with SNB-75 CNS it was 31.1%; with SNB-19 CNS, 28%; in the assay on U251 CNS, 32.2%; with PC-3 prostate, 50.7%. The growth with SK-MEL-5 melanoma is 21.4%; in the assay on UACC-62 melanoma, 23.7%; with LOX IMVI melanoma, 2.37% (active); in the assay with SK-MEL-28 melanoma it was 70.7%; in the assay with EKVX NSCLC, 54.2%; with SN12C renal it was 41%. The growth in the assay on UO-31 renal is 13.2%; in the assay on TK-10 renal, 42.9%; in the assay on ACHN renal it was 7.85% (active); in the assay on CAKI-1 renal, 28.9%; with A498 renal, -21.2% (active); in the assay on CCRF-CEM leukemia, 7.78% (active). Further, in the assay on MOLT-4 leukemia, the growth is 7.26% (active).

Turning to `Cc1c(N)ccc(-c2ccc(N)c(C)c2S(=O)(=O)O)c1S(=O)(=O)O`, the growth is 111% with HCT-15 colon; 111% in the assay with HT29 colon; 101% with SNB-75 CNS; 112% in the assay on SNB-19 CNS; 106% in the assay with U251 CNS; 98.4% in the assay on PC-3 prostate. The growth with SK-MEL-5 melanoma was 110%; in the assay with UACC-62 melanoma, 105%; in the assay with LOX IMVI melanoma, 98.6%; in the assay with SK-MEL-28 melanoma, 115%; in the assay with EKVX NSCLC it was 111%; in the assay on SN12C renal it was 106%. Also, the growth was 88% in the assay with UO-31 renal; 98.6% in the assay on TK-10 renal; 108% with ACHN renal; 116% in the assay with CAKI-1 renal; 100% with A498 renal; 102% in the assay on CCRF-CEM leukemia. In the assay with MOLT-4 leukemia, the growth was 102%.

Turning to `COC(=O)CNC(=O)[C@@H](OC)[C@@H]1Cc2cc3cc(OC4CC(OC5CC(O)C(O)C(C)O5)C(O)C(C)O4)c(C)c(O)c3c(O)c2C(=O)[C@H]1OC1CC(OC2CC(OC3CC(C)(O)C(O)C(C)O3)C(O)C(C)O2)C(O)C(C)O1` (some centres not stated), the growth with HCT-15 colon was 31.5%; in the assay on HT29 colon, 3.78% (active); in the assay on SNB-75 CNS it was -51.7% (active); in the assay on SNB-19 CNS, 9.4% (active); in the assay on U251 CNS, 9.93% (active); in the assay with PC-3 prostate, 12.9%. Also, the growth was -44.6% (active) in the assay with SK-MEL-5 melanoma; -65.2% (active) in the assay on UACC-62 melanoma; -15.5% (active) with LOX IMVI melanoma; -17.2% (active) in the assay with SK-MEL-28 melanoma; 20.2% in the assay with EKVX NSCLC; 13.7% in the assay with SN12C renal. Further, the growth in the assay with UO-31 renal was 10.9%; with TK-10 renal it was 21%; in the assay on ACHN renal, -1.39% (active); in the assay on CAKI-1 renal it was 43.5%; in the assay with A498 renal it was -74.3% (active); with CCRF-CEM leukemia it was 18%. For the same molecule, the growth with MOLT-4 leukemia is -2.56% (active).

In the case of `O=S1(=O)OC(c2cc(Cl)c(O)c(Br)c2)(c2cc(Cl)c(O)c(Br)c2)c2ccccc21`, the growth in the assay with HCT-15 colon was 105%; in the assay on HT29 colon, 102%; in the assay with SNB-75 CNS it was 83.4%; in the assay on SNB-19 CNS, 102%; with U251 CNS, 101%; in the assay with PC-3 prostate, 84.3%. The growth was 107% in the assay on SK-MEL-5 melanoma; 97.1% in the assay on UACC-62 melanoma; 96.5% with LOX IMVI melanoma; 118% with SK-MEL-28 melanoma; 110% in the assay with EKVX NSCLC; 90.6% in the assay with SN12C renal. Further, the growth in the assay on UO-31 renal was 76.5%; in the assay with TK-10 renal, 93%; in the assay on ACHN renal it was 103%; with CAKI-1 renal it was 107%; in the assay on A498 renal, 86.5%; in the assay on CCRF-CEM leukemia, 93.6%. In addition, the growth in the assay with MOLT-4 leukemia was 92.4%.

Source of the values: PubChem BioAssay (NCI).
